# A selection: hits, their analogues and other compounds. The true share with any hit is near 2.1%.
# FUS yeast rescue: qHTS for Suppressors of FUS Proteinopathy: Primary screen using FUS-linked yeast assay; S. cerevisiae FUS-expressing, growth rescue, OD600, 24 h; Potency, µM (series often up to 76.6 µM), most hits filed as activators; 0.24% of 390,000 active;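 also: plate controls were DMSO vehicle for no effect and reference control for full effect; nearly all actives have a fitted effect of over 55% in size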
#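 FUS-expressing yeast, raffinose-pregrown, induced in 2% galactose minimal medium at OD 0.005; compounds in a dilution series, 24hr at 30C. Growth restoration read as absorbance at 600 nm. CP55940 positive control, DMSO negative.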
# TDP-43 yeast inh: qHTS of TDP-43 Inhibitors | TDP-43 expressing yeast growth rescue, BacTiter-Glo, 24 h | Potency, µM (highest dose often 46.1 µM), for inactives: at the top dose growth rescue (activation), actives largely listed as activators | 1.8% of 410,000 active; also: % of control where 0% means no effect; nearly all actives have a fitted effect of over 50% in size
#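 In this qHTS, compounds that restore growth of yeast expressing TDP-43 appear as activators. Cells (OD600=0.02, galactose medium, raffinose-pregrown) are incubated with compound 24 hr at 30 deg C and growth is quantified by BacTiter-Glo.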
# Abeta yeast res: qHTS for compounds that reverse cellular toxicity of Amyloid beta (A-beta) peptide in yeast: Primary Screen | yeast expressing A-beta42, growth rescue, OD600, 48 h; response scale: 0% DMSO, 100% iron-clioquinol control | Potency, µM (highest dose often 46.1 µM), actives largely listed as activators | 0.063% of 410,000 active; also: nearly all actives have a fitted effect of over 55% in size
#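 Growth rescue measured by 600 nm absorbance after 48 h yeast culture at 30 C with compound. Values normalized between DMSO and an equimolar ferric chloride plus clioquinol control.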
# aSyn rescue: qHTS of alpha-syn Inhibitors | Yeast expressing alpha-synuclein, growth rescue, BacTiter-Glo, 24 h | Potency, µM (top dose mostly 46.1 µM), for the others: at the highest dose growth rescue (activation), usual class: activators | 0.14% of 370,000 active; also: % of control where 0% means no effect; nearly all actives have a fitted effect of over 65% in size
#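 Galactose-induced alpha-syn yeast (OD600=0.02, raffinose-pregrown) + pinned cpd, 24 hr, 30 deg C; growth by BacTiter-Glo luminescence. Growth restoration scores as activation.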
# An asterisk follows results filed as active; i = inactive; ? = inconclusive; nt = no result given. Calls follow the shape of the dose curve; as a rule, active = well fitted curve in the direction sought with a large enough effect; inconclusive = small, poorly fitted or top-dose-only effect, or another doubt; inactive = no such curve, though single readings can be large; an effect the other way counts as inactive or inconclusive. Potency is read from the fitted curve at half-maximal effect.
SMILES,FUS yeast rescue,TDP-43 yeast inh,Abeta yeast res,aSyn rescue
C(=N\n1cnnc1)/c1ccc(OCc2cccc3ccccc23)cc1,i,12.6µM*,i,15.8%
Cc1ccc(-c2noc(CSc3nnc(C)n3-c3ccc(C)c(C)c3)n2)cc1,i,35.5µM*,i,nt
COc1ccc(Cl)cc1NC(=O)c1c(-c2ccccc2)noc1C,i,0.0%,i,-7.3%
COc1ccc2c(CC(=O)Nc3ncc(C)s3)coc2c1,i,nt,i,-8.4%
COc1ccccc1C/C(N)=N/OC(=O)c1ccc2c(c1)OCO2,i,?,i,-70.8%
Cc1ccc(C(=O)c2cn(CC(=O)NCc3ccccc3)c3nc(C)ccc3c2=O)cc1,i,5.4%,i,nt
Cc1ccc(CNC(=O)CCC(=O)N2CC3CCCN3c3ccccc32)cc1 (configuration not stated),i,24.0%,i,nt
COc1ccc2cc3cc(C(=O)NCCN4CCc5ccccc5C4)oc3nc2c1,i,11.2µM*,i,25.1µM*
CN(C)Cc1c(C(=O)N/N=C/c2ccc(OCc3c(F)cccc3Cl)cc2)nnn1-c1nonc1N,i,11.2µM*,i,-1.2%
CCCCNc1ccc(/C=C2\C=Cc3ccccc32)cc1,nt,nt,nt,0.3%
Cc1ccc(C)n1-c1sccc1C(=O)O,12.6µM*,-11.7%,i,2.6%
COc1ccc(N=Cc2nc(-c3ccco3)oc2O)cc1,i,7.08µM*,i,-7.4%
Cc1ccc(S(=O)(=O)N2CCN(c3nc(-n4c(=O)[nH]c5ccccc54)nc4ccccc34)CC2)cc1,nt,nt,nt,0.4%
CN(Cc1ccc(F)cc1)C(=O)c1cccc2c1C(=O)N(Cc1cccnc1)C2,i,nt,nt,nt
O=c1onc(-c2ccccc2)n1Cc1ccc([N+](=O)[O-])cc1,i,8.91µM*,i,0.0%
O=S1(=O)CC2c3ccc(F)cc3CN2CN1CCc1ccccc1 (configuration not stated),i,nt,nt,nt
O=C(NCCc1csc(-c2ccc(F)cc2)n1)c1cccc(F)c1,i,15.8µM*,i,nt
COc1cccc(NC(=O)Nc2c(-c3ccc(F)cc3)nc3ncccn23)c1,i,nt,nt,nt
CC(c1ccccc1)N1C(=O)c2cccnc2C1=O (configuration not stated),i,2µM*,i,1.3%
CCOc1ccc(Nc2nc3ccccc3n3c(CC)nnc23)cc1,i,25.1µM*,i,nt
CSc1ccc(S(=O)(=O)Nc2ccc(F)cc2)cc1,i,12.6µM*,i,15.9%
CCOc1ccc(-n2c(SCC(=O)Nc3ccc(S(=O)(=O)Nc4cc(C)nc(C)n4)cc3)nnc2-c2ccco2)cc1,i,nt,nt,nt
COC(=O)/C=C1\SC(=Nc2ccc(OC)cc2)NC1=O,i,20.5%,i,7.9%
O=C(Nc1ccccc1)N1CCN(c2ccccc2)CC1,i,8.91µM*,i,-1.5%
O=[N+]([O-])/C=C/c1cn(Cc2ccc(F)cc2)c2ccccc12,i,12.6µM*,i,8.1%
SMILES,FUS yeast rescue,TDP-43 yeast inh,Abeta yeast res,aSyn rescue
CCOC(=O)CSC1=NC(=O)/C(=C\c2ccc(OC(C)=O)cc2)S1,i,-22.2%,i,-9.4%
CC(C)CNC(=O)CSc1ccc(S(=O)(=O)N(C)C2CCCCC2)cn1,i,8.5%,i,10.8%
O=C(Nc1ccccc1N1CCN(C(=O)c2ccc(Cl)cc2)CC1)c1ccc2c(c1)OCO2,?,6.31µM*,i,nt
O=S(=O)(Nc1ccc2c(c1)OCO2)c1cccc(Br)c1,nt,12.6µM*,i,9.5%
COc1cc2c(NC3CCN(C)CC3)nc(N3CCCN(C)CC3)nc2cc1OCCCN1CCCCC1,nt,nt,nt,4.1%
COc1ccc(-n2nc([N+](=O)[O-])c(=NCCCN3CCCC3=O)n2O)cc1,i,-4.1%,i,-3.2%
COC(=O)C1CN(CCc2ccccc2)CCS(=O)(=O)N1Cc1ccc(C)cc1 (configuration not stated),i,nt,nt,nt
O=C(CSc1c2c(nc3cc(Cl)ccc13)CCCC2)N1CCN(c2ccccc2)CC1,?,20µM*,i,nt
COc1ccc(-c2onc(C)c2-c2ccc(C(=O)OC(C)C)o2)c(O)c1,i,14.1µM*,i,11.8%
